The test system of this test is Plasmodium falciparum NF54. Put plainly: growth inhibition relative to untreated control; higher = more inhibition. The following applies: 72 h. In short, it runs like this: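 Ring-stage P. falciparum NF54 parasites at 1% hematocrit and 1% parasitemia were dispensed at 100 μL/well into dark 96-well half-area plates and given a single dose of test compound at 5 μM or 1 μM for 72 h at 37 °C. Incubation took place in minimal RPMI, either alone or supplemented with the chorismate end-products folate (2.2 μM), pABA (7.3 μM), pHBA (7.3 μM), tyrosine (111 μM), phenylalanine (90 μM) and tryptophan. Growth inhibition was determined with SYBR Green relative to untreated wells, using uninfected erythrocytes for background.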

[1] abbreviates: 1 µM, MM + chorismate end-products (CM screening medium).
Where [2] appears, read: 5 µM, MM + chorismate end-products (CM screening medium).

Some results are limits rather than exact numbers.

As for `COc1ccc(N(CCc2cccc(C)n2)C(=O)C2CCCCC2)cc1`, the growth inhibition is 4.48% under setting [1]; 36.2% (1 µM, minimal medium (MM)); 4.56% under setting [2]; 9.01% (5 µM, minimal medium (MM)).
For `Clc1cccc(CO[C@H]2CCc3ccccc3[C@@H]2n2ccnn2)c1` the same measures were 7.57%, below 0%, below 0% and 15.4%.
The matching figures for `CC(C)C(Oc1cccc2ccccc12)C(=O)O` (configuration not stated): 17.4%, 13.6%, below 0% and 0.0991%.
For `O=C1N(Cc2cc3ccccc3s2)CC2CN(Cc3ccccc3)CCN12` (configuration not stated) the same measures were 97.5%, 98%, 96.5% and 94.8%.
With `CC(=O)NCC1CN(c2ccc(-c3ccc(CO)cc3)c(F)c2)C(=O)O1` (configuration not stated), the growth inhibition by setting is: under setting [1], below 0%; (1 µM, minimal medium (MM)) 7.91%; under setting [2], 31.4%; (5 µM, minimal medium (MM)) 17.6%.
Take `CCC(Sc1nc2ccccc2o1)C(=O)Nc1nccs1` (configuration not stated): the growth inhibition runs as follows: under setting [1], 66.4%; (1 µM, minimal medium (MM)) 33%; under setting [2], 60%; (5 µM, minimal medium (MM)) 3.39%.
For `CCCCc1ccc(NC(=O)Nc2ccc(O[C@H]3CCCC[C@@H]3N(C)c3ccccc3)c(F)c2)cc1` the same measures were 17.3%, below 0%, 98.1% and 85.4%.
The matching figures for `Cc1cc(OCC(=O)NCc2ccccc2)c2cc(Br)ccc2n1`: 12.6%, 3.05%, 56.5% and below 0%.
For `Cc1ccc2cc(C3NC(=O)c4ccccc4N3)c(Cl)nc2c1` (configuration not stated) the same measures were 86%, 82.6%, 95.2% and 88.5%.
Turning to `CNc1snc(C)c1C(=O)NCCOc1ccc(OC)cc1`, the growth inhibition under setting [1] is 42.3%; the growth inhibition (1 µM, minimal medium (MM)) was below 0%; the growth inhibition under setting [2] worked out at 42.9%; the growth inhibition (5 µM, minimal medium (MM)) turned out to be 34.9%.
The matching figures for `CCOC(=O)c1c(NC(=O)c2c(F)c(F)c(F)c(F)c2F)sc(C(N)=O)c1C`: 28.3%, below 0%, 14.8% and 13.1%.
The matching figures for `CCCCOC(=O)Nc1cc2nc(C3CCCCC3)[nH]c2cc1N1CCCC1`: 11.2%, 15.4%, 85.8% and 5.52%.
For `Cc1cccc(-c2nc(Nc3ccncn3)c3sccc3n2)n1` the same measures were 81.1%, 89.4%, above 100% and 98.7%.

The values above are taken from the supplement of paper PMC6763611.
